{"source": "the supplement of paper PMC11417369", "note": "± gives the standard deviation of the averaged measurements. Whole data set: some 25,000 sequences, median “ln(normalized median fluorescence intensity)” near 8.6, cut for the highest 2% near 10. Only a selection was taken, and the highest values are over-represented in it overall."}
{"test_system": "PfAP2-EXP AP2 domain (GST-tagged)", "assay": "gcPBM binding intensity (ln(normalized median fluorescence intensity)); higher = stronger DNA binding", "method_in_brief": "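Each value is the highest Masliner-normalised natural-log median intensity across replicate spots of either orientation of a probe. The probes were primer-extended double-stranded 36-bp intergenic genomic sequences on an Agilent 4 × 180k array, alongside negative controls, exposed for 1 h to GST-tagged P. falciparum DNA-binding domains expressed in E. coli. Bound protein was picked up with Alexa488 anti-GST antibody and scanned at 488 nm.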"}
{"sequence": "TATATATATATATATACATGCATACATATACATACA [TGCATGCA_site897]", "gcPBM binding intensity (ln)": "10.2 ± 0.5"}
{"sequence": "AATATACAAAATAAATAAAATATATATATATATATA [CACACA_negctrl_site216]", "gcPBM binding intensity (ln)": "10.2 ± 0.28"}
{"sequence": "AATTGCTCGATATATGCACACAGTTTTGTTATTTTT [CACACA_site8465]", "gcPBM binding intensity (ln)": "8.94 ± 0.36"}
{"sequence": "AATTGGAAGAAAAAAAAGGAAGGAAAGTTATTACAT [GTGCAC_negctrl_site74]", "gcPBM binding intensity (ln)": "8.62 ± 0.41"}
{"sequence": "TTGTATATATATGGAAAAATATATATATATATATAT [GTGCAC_negctrl_site591]", "gcPBM binding intensity (ln)": "10.3 ± 0.29"}
{"sequence": "AATATGTATCCATACACACATACATTTTATTTGCAA [CACACA_site874]", "gcPBM binding intensity (ln)": "8.65 ± 0.45"}
{"sequence": "CGTATTATTATATAAACACACAAGGGGGCATGTATA [CACACA_site745]", "gcPBM binding intensity (ln)": "9.83 ± 0.042"}
{"sequence": "ATATATATATATATATGTACATATTGTATCTTATAC [XGTACX_site5466]", "gcPBM binding intensity (ln)": "10.2 ± 0.4"}
{"sequence": "AAATTTATAAAGAACACACACATATATATATATATA [CACACA_site48]", "gcPBM binding intensity (ln)": "10.2 ± 0.27"}
{"sequence": "TATTTTATAAATTAATGTACATAAATTATATCTACT [XGTACX_site3625]", "gcPBM binding intensity (ln)": "8.35 ± 0.16"}
{"sequence": "TTTTTTTTTATATTTAGTACATATATATTATTATAT [XGTACX_site3334]", "gcPBM binding intensity (ln)": "8.39 ± 0.31"}
{"sequence": "TAATATTTTTTGTGTACACATATATATATATATATA [CACACA_site5504]", "gcPBM binding intensity (ln)": "10.2 ± 0.53"}
{"sequence": "TATGTAATGTTTACAACACACAAATTATAAATACAA [CACACA_site1771]", "gcPBM binding intensity (ln)": "8.38 ± 0.4"}
{"sequence": "CATATGATATTATTTTGTACTTATTACAAATATGAA [XGTACX_site7929]", "gcPBM binding intensity (ln)": "8.4 ± 0.42"}
{"sequence": "TAAACATAAATATACACACAAACATATATGTATTTT [CACACA_site1214]", "gcPBM binding intensity (ln)": "8.51 ± 0.32"}
{"sequence": "TATATATATTTATATGCATGTAATATATTTGTATTG [TGCATGCA_site323]", "gcPBM binding intensity (ln)": "8.71 ± 0.3"}
{"sequence": "AAAAAAAACAGACACACACACATACAAAATATATAT [CACACA_site1449]", "gcPBM binding intensity (ln)": "8.73 ± 0.47"}
{"sequence": "ACATAATATACTATTGTGCACATATATATATATATA [GTGCAC_site9761]", "gcPBM binding intensity (ln)": "10.1 ± 0.45"}
{"sequence": "TATTCTAGTCTGCTTACACACATATTTATATTTATA [CACACA_site7432]", "gcPBM binding intensity (ln)": "8.81 ± 0.54"}
{"sequence": "TCTTAAAATATATAGGTGCAAAAAAAAAAAAAAAAA", "gcPBM binding intensity (ln)": "8.31 ± 0.13"}
{"sequence": "GGGTTAATATTTACTACACACACTTAAAATATGTAT [CACACA_site47]", "gcPBM binding intensity (ln)": "8.59 ± 0.47"}
{"sequence": "TACATATATATATACACACATACATATATATACGCA [CACACA_site792]", "gcPBM binding intensity (ln)": "8.45 ± 0.34"}
{"sequence": "CGCATGCAATGTTAATGTACATATATATATATATGT [XGTACX_site3316]", "gcPBM binding intensity (ln)": "9.395 ± 0.049"}
{"sequence": "TATAAAAGGAAACACACACACATATATATATATATA [CACACA_site939]", "gcPBM binding intensity (ln)": "10.2 ± 0.4"}
{"sequence": "AAAAAAATTTTAAAATGTACAAATTTTAATATATAT [XGTACX_site7628]", "gcPBM binding intensity (ln)": "8.55 ± 0.26"}
{"sequence": "ATAAGATGATGGAACTGTAATATATATATATATATA [CACACA_negctrl_site839]", "gcPBM binding intensity (ln)": "10 ± 0.5"}
{"sequence": "AATTAAATATTATAAACACACATATAGATTATTTTT [CACACA_site6538]", "gcPBM binding intensity (ln)": "8.17 ± 0.49"}
{"sequence": "ATATAAATATAAATATATATGTATAAATATAAATAT [CACACA_negctrl_site247]", "gcPBM binding intensity (ln)": "8.25 ± 0.47"}
{"sequence": "TATATATATATATATGTGCACATTTTATTAAAATGT", "gcPBM binding intensity (ln)": "10.2 ± 0.34"}
{"sequence": "AACAGACAGAAACACACACACATATATATATATATA [CACACA_site3394]", "gcPBM binding intensity (ln)": "10 ± 0.41"}
{"sequence": "AAAAAAAAAAAAAAAAAAAAAAAAAAAATTCTATAT [GTGCAC_negctrl_site468]", "gcPBM binding intensity (ln)": 9.28}
{"sequence": "TATCATTTTGTATATAGTACATATATAAAATCGTTA [XGTACX_site3875]", "gcPBM binding intensity (ln)": "8.35 ± 0.29"}
{"sequence": "AATATTTTTTTTTAAACATGCATATTTGCATTACCC [TGCATGCA_site437]", "gcPBM binding intensity (ln)": "8.58 ± 0.41"}
{"sequence": "TTGTAATATCTTGTCACACATATATATATATATATA [CACACA_site4937]", "gcPBM binding intensity (ln)": "10.2 ± 0.57"}
{"sequence": "ATAAATATCATATATATACACACGTAATACATAATA [CACACA_site4001]", "gcPBM binding intensity (ln)": "8.4 ± 0.44"}
{"sequence": "TCCCATAATATTAGTAGTACTATTAATATTTTCAGG [XGTACX_site4925]", "gcPBM binding intensity (ln)": "8.33 ± 0.42"}
{"sequence": "GTATATATTTTTATTTAATAATTTGTTTATTTATTC [CACACA_negctrl_site647]", "gcPBM binding intensity (ln)": "8.56 ± 0.22"}
{"sequence": "TTTTATTATATATATTGTACATATATTTTTATTTTT [XGTACX_site1564]", "gcPBM binding intensity (ln)": "8.62 ± 0.33"}
{"sequence": "TATAGGTATATATTATGTACTTATAATTATATAGAT [XGTACX_site1912]", "gcPBM binding intensity (ln)": "8.52 ± 0.35"}
{"sequence": "AATAAATTAATTTTGGGTACATATATATATATATAT [XGTACX_site3807]", "gcPBM binding intensity (ln)": "10.2 ± 0.23"}
{"sequence": "TTATACTATTTTTATACATGCATTTCTATATATTTT [TGCATGCA_site316]", "gcPBM binding intensity (ln)": "9.3 ± 0.28"}
{"sequence": "TATATATAAATATTCAGTACATAGTGCTATTAAGTG [XGTACX_site1979]", "gcPBM binding intensity (ln)": "8.605 ± 0.064"}
{"sequence": "GTGCATATGTAGATATGTACATATTTATTTATTATT [XGTACX_site7343]", "gcPBM binding intensity (ln)": "8.38 ± 0.16"}
{"sequence": "TATTAATTAAACCATACACACATAATTTTTTTATAA [CACACA_site843]", "gcPBM binding intensity (ln)": "8.21 ± 0.43"}
{"sequence": "TGAATAAATCAAAGCACACATACACCCACATATATA [CACACA_site286]", "gcPBM binding intensity (ln)": "8.78 ± 0.49"}
{"sequence": "AATGGGTAAACATACACACACACATATATATATATA [CACACA_site1991]", "gcPBM binding intensity (ln)": "10.1 ± 0.33"}
